FMDV antiviral: foot and mouth disease virus antiviral activity; Potency, µM (highest dose often 57.9 µM), hits mostly inhibitors; FMDV antiviral cell-based qHTS; 1.2% of 410,000 active; calls by dose curve; tested in HEK293T cells; further: read-out not given here; nearly all actives have a fitted effect of over 45% in size
Vaccinia mCherry: vaccinia inhibition (mCherry reporter); Potency, µM (doses to about 36.5 µM), usual class: inhibitors; Vaccinia virus mCherry reporter infection, fluorescence; AID 720579; 0.63% of 310,000 active; calls by dose curve; tested in A549 cells; further: nearly all actives have a fitted effect of over 35% in size
HCV inh: blocks hepatitis C virus. Huh7.5.1 HCVcc-Cre infection, luciferase reporter, 44 h. Potency, µM (series often up to 41.8 µM), hits mostly inhibitors. 3.4% of 340,000 active
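Luciferase read-out (15 sec integration) after a 15 min room-temperature substrate step quantifies HCVcc-Cre infection. Cells, 1,000 per well, had compound added 4 h post-plating, then virus at ~0.5 moi, and were cultured 44 h.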
VACV Venus inh: vaccinia inhibition (Venus reporter); 0.46% of 330,000 active; Potency, µM (titrated, usually from 36.5 µM), hits mostly inhibitors; Vaccinia virus Venus reporter expression, fluorescence; AID 720580; calls by dose curve; tested in A549 cells; further: nearly all actives have a fitted effect of over 30% in size
HCMV inh: blocks human cytomegalovirus replication. HFF cells, HCMV-luciferase reporter, 72 h; hits give low values. activity change, negative = inhibition, % at 57.5 µM. 4.5% of 410,000 active. AID 1259415; in the data active means activity change below about -60%; inconclusive means no clear call, values can overlap the other calls; inactive means above about -39%
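Cell-based, HFFs, 1000 cells/well, 16 h 37C; cpds in DMSO + HCMV-luc, MOI 1 PFU/cell; 72 h 37C; OneGlo luminescence after 5 min RT; norm. to buffer vs Salinomycin 10uM.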
Giardia FBPA inh: blocks Giardia fructose-bisphosphate aldolase activity | purified Giardia FBPA | 0.71% of 290,000 active | A8B2U2 | Potency, µM (titrated, usually from 59.6 µM), hits mostly inhibitors; further: nearly all actives have a fitted effect of over 55% in size
Target sequence (A8B2U2 whole entry, looked up): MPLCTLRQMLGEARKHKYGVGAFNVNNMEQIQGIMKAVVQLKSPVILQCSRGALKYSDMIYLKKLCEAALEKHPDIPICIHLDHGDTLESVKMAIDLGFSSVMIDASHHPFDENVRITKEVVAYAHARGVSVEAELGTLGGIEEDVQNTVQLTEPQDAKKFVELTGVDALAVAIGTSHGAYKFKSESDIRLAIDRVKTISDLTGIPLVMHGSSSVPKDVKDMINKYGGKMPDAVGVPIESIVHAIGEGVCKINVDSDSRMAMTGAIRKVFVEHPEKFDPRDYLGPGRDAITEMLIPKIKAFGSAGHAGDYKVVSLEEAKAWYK
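40 nM FBPA preincubated 10 min at RT with compound (up to 57.5 uM final), then substrate plus GAPDH/TPI/NAD/arsenate coupling and diaphorase/resazurin added. Fluorescence read after 20 min at RT, 525/598 nm.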
A number is an active result; n = inactive; u = inconclusive; x = not tested or not shown; + = active, no number; [ ] = remark or other dose. Only some compounds are listed: those with a hit (about 7.5% of all), similar ones and a draw of the others. Unless noted, the call rests on the fitted dose curve; in most records, active means well fitted curve in the direction sought with a large enough effect; inconclusive means small, poorly fitted or top-dose-only effect, or another doubt; inactive means no such curve, though single readings can be large; an effect the other way counts as inactive or inconclusive.

SMILES	FMDV antiviral	Vaccinia mCherry	HCV inh	VACV Venus inh	HCMV inh	Giardia FBPA inh
CCCNC(=O)c1ccc(COc2ccc(CCC)cc2OC)o1	u	n	u	n	-61.8	n
CCOc1ccc(NC(=O)C2CCCN(c3nn4cc(-c5ccc(OC)cc5)nc4s3)C2)cc1 (stereo not given)	n	n	x	n	+	x
Cc1c(Cl)cccc1NC(=O)c1oc2ccc(S(=O)(=O)N3CCC4(CC3)OCCO4)cc2c1C	u	n	x	u	u	x
Cc1ccccc1COC(=O)c1cc([N+](=O)[O-])ccc1N1CCOCC1	n	x	13µM	x	n	x
CC(OC(=O)CCN=C1NS(=O)(=O)c2ccccc21)C(=O)Nc1ccc(S(N)(=O)=O)cc1 (stereo not given)	n	n	u	n	n	x
O=C1CC(/C=C/c2ccc(Cl)cc2)=Nc2ccccc2N1	n	x	u	x	-91.3	n
Cc1onc(-c2ccccc2)c1C(=O)Nc1nc(-c2ccc(F)c(F)c2)cs1	n	n	u	n	n	n
Cc1cc(CC(C)CC(C)(C)C)n(O)c(=O)c1 (stereo not given)	x	1µM	x	u	x	x
O=C(Nc1cccc(C(F)(F)F)c1)C1CCCN1S(=O)(=O)c1cccc2cccnc12 (stereo not given)	u	x	u	x	-93	n
CCCCCCCCCCCCCc1ccco1	n	n	x	n	x	n
COC(=O)C1=C(C)N(Cc2ccccc2C(F)(F)F)C(=NCc2ccc(OC)cc2)NC1c1cccc(F)c1 (stereo not given)	x	x	x	x	n	x
COc1ccccc1CNC(=O)c1cccc(NC(=O)c2ccccc2)c1	n	n	14.1µM	u	u	n
COc1ccc(OC)c(C(C(=O)NC2CCCCC2)N(C(=O)c2snc(C(N)=O)c2N)c2ccccc2OC)c1 (stereo not given)	n	n	n	n	-60.7	x
Cc1ccc(C)n1-c1ccc(C(=O)NC2CCN(Cc3ccccc3)CC2)cc1	u	n	u	n	-62	n
C=C(Cl)COc1ccc2c(CC)cc(=O)oc2c1	x	n	8.91µM	n	n	n
CCc1noc(C)c1C(=O)Nc1nc(-c2ccc(NC(C)=O)cc2)cs1	22µM	n	10µM	n	n	x
Cc1c(C=O)c2cc(OCc3ccccc3)ccc2n1C	n	n	u	n	n	n
C(=N\Nc1nc(N2CCOCC2)nc(N2CCOCC2)n1)/c1ccncc1	n	n	n	n	n	n
CC1CN(Cc2csc(-c3ccc(Cl)cc3)n2)CC(C)O1 (stereo not given)	n	n	11.2µM	n	u	u
CCCOc1ccc(CN2C(=O)C(=O)c3cccc(C)c32)cc1	n	n	x	n	n	x
CC(C)C(=O)Nc1cccc(C(=O)Nc2ccc(S(=O)(=O)Nc3nccs3)cc2)c1	n	n	n	n	n	n
c1ccc(C[C@H]2CN=C(Nc3ccccc3)N2CC2CCC2)cc1	n	n	n	n	n	x
O=C(C[N+]12CCCc3cccc(c31)CCC2)c1ccc2ccccc2c1	x	n	x	n	x	x
Cc1csc(NC(=O)c2ccccc2)n1	n	x	n	x	n	n
COc1ccccc1C(=O)N(Cc1nc(-c2cccc(C)c2)no1)C(C)C	n	n	x	n	n	x
SMILES	FMDV antiviral	Vaccinia mCherry	HCV inh	VACV Venus inh	HCMV inh	Giardia FBPA inh
O=C(OCc1ccccc1F)c1cc([N+](=O)[O-])ccc1N1CCOCC1	n	n	10µM	n	n	x
COc1cc(CN2CCCC(c3nc(-c4ccncc4)ncc3-c3ccccc3)C2)ccc1O (stereo not given)	n	n	x	n	x	x
COc1ccc(OCc2cc(C(=O)N(Cc3nccn3C)C(C)C)no2)c2ccccc12	n	x	u	x	n	u
CC(C)(C)NC(=O)COC(=O)c1snc(C(=O)NC2CCCCC2)c1N	u	x	7.1µM	x	u	n
O=S(=O)(c1ccc(NC(=S)N2CCN(c3ccc(O)cc3)CC2)cc1)N1CCOCC1	n	n	u	n	-63	n
Cc1nc([N+](=O)[O-])c(C(=O)OCc2ccccc2Br)n1C	n	n	n	n	n	n
O=C(CSc1nnc(-c2ccccc2)o1)Nc1ccccc1F	n	n	n	n	u	n
CCSC(SCC)[C@H](O)[C@@H](O)[C@H](O)[C@H](O)CO	n	n	n[8.37 µM]	n	-65	n
CCOc1ccc(C2c3[nH]c4ccccc4c3CCN2C(=O)CCc2ccccc2)cc1 (stereo not given)	n	n	x	n	-84	x
COc1cc(C(CC(=O)NCc2ccccc2Cl)N2Cc3ccccc3C2=O)cc(OC)c1OC (stereo not given)	n	n	x	n	n	x
Cc1ccc(C(=O)NC(C)c2nnc(SCC(=O)NC3CCCC3)n2C)cc1 (stereo not given)	n	n	n	n	n	x
COc1ccc(S(=O)(=O)N2C[C@@H](O)COC[C@@H]3O[C@H](CC(=O)NCCCN4CCOCC4)CC[C@H]32)cc1	n	n	x	n	-74.2	x
O=S1(=O)CCO[C@H]2CCCC[C@@H]2N1Cc1ccccc1Br	x	n	x	n	x	x
COc1ccc(Nc2nc(-c3cccs3)nc3ccccc23)c(OC)c1	n	n	11µM	n	n	n
Cn1cccc1C(=O)OCc1ccc(F)cc1	n	n	n	n	-74.9	n
CCOC(=O)c1sc(NC(=O)Nc2ccccc2Cl)cc1C	n	u	u	10µM	-73.8	n
CC(C)n1c(SCC(=O)Nc2nc3c(s2)CCCC3)nc2c1c(=O)n(C)c(=O)n2C	25µM	n	n	n	-60	n
Cc1ccc(NC(=O)CN(Cc2ccco2)Cc2ccccc2O)cc1C	n	n	u	n	-64	n
COc1cc(NC(=O)C2=C(C)OCCS2)c(Cl)cc1C(=O)NCCN(C)C	n	n	u	n	n	n
OCC(O)C(O)C(O)C(O)CO (stereo not given)	x	x	x	x	x	n
Cc1ccc(N=c2ssnc2Cl)cc1	n	x	n	x	n	u
CN(C)S(=O)(=O)N1CCN(C(=O)N2CCOCC2)CC1	x	n	n	n	-101	n
O=C(NC1CC(=O)N(c2ccc(F)cc2)C1)c1ccc2c(c1)OCO2 (stereo not given)	n	n	x	n	n	x

Bioassay records from PubChem.
